Measurements reported in PubChem BioAssay (NCATS).
Results filed as inconclusive are left out. The source made the active and inactive calls. Calls come from the whole dose curve; as a rule, active = well fitted curve in the direction sought with a large enough effect; inconclusive = small, poorly fitted or top-dose-only effect, or another doubt; inactive = no such curve, though single readings can be large; an effect the other way counts as inactive or inconclusive.

How the values were obtained:
CP192 = assay: qHTS profiling for inhibitors of Plasmodium falciparum proliferation (AID 504749); note: nearly all actives have a fitted effect of over 60% in size; note: potency is the fitted concentration of half-maximal effect; settings: P. falciparum in erythrocytes, SYBR Green DNA, 72 h; series mostly up to 28.7 µM
How it was run: (§1)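 Fluorescence of SYBR Green-bound parasite DNA, read at 485/535 nm, served as the growth measure. Infected erythrocytes were cultured with compound 72 h; artemisinin (0.29 uM) and DMSO wells defined the normalization range.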

CP203 = assay: as above; settings: P. falciparum in erythrocytes, SYBR Green DNA, 72 h; series mostly up to 28.7 µM
How it was run: as §1

CP266 = assay: as above; settings: P. falciparum in erythrocytes, SYBR Green DNA, 72 h; series mostly up to 28.7 µM
How it was run: as §1

CP268 = assay: as above; settings: P. falciparum in erythrocytes, SYBR Green DNA, 72 h; series mostly up to 28.7 µM
How it was run: as §1

CP269 = assay: as above; settings: P. falciparum in erythrocytes, SYBR Green DNA, 72 h; series mostly up to 28.7 µM
How it was run: as §1

CP297 = assay: as above; settings: P. falciparum in erythrocytes, SYBR Green DNA, 72 h; series mostly up to 28.7 µM
How it was run: as §1

CP329 = assay: as above; settings: P. falciparum in erythrocytes, SYBR Green DNA, 72 h; series mostly up to 28.7 µM
How it was run: as §1

PC26 = assay: as above; settings: P. falciparum in erythrocytes, SYBR Green DNA, 72 h; series mostly up to 28.7 µM
How it was run: as §1

[1] = NCATS anti-infectives library activity on HEK293 viability as a counter-qHTS vs the C. elegans viability qHTS (AID 1745854);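 note: HEK293 cells exposed to compounds for 24 hr before the viability read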
How it was run: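 Compound titrations (final up to 41.7 uM) were incubated with HEK293 cells for 24 hr at 37C under 5% CO2. Viable cells were quantified with CellTiter-Glo after 10 min at ambient temperature.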

[2] = S16 Schwann cell PMP22 intronic element firefly luciferase assay (AID 624032); note: nearly all actives have a fitted effect of over 30% in size; note: potency is the fitted concentration of half-maximal effect
How it was run: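 Rat S16 Schwann cells stably carrying a PMP22 intronic element-driven Fluc reporter were seeded overnight, then exposed to compounds for 24 h at 37 °C. Luminescence was normalized to PTC124 (positive control) and DMSO (0% activity).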

7G8 = assay: qHTS profiling for inhibitors of Plasmodium falciparum proliferation (AID 504749); note: nearly all actives have a fitted effect of over 60% in size; note: potency is the fitted concentration of half-maximal effect; settings: P. falciparum in erythrocytes, SYBR Green DNA, 72 h; series mostly up to 28.7 µM
How it was run: as §1

CP262 = assay: as above; settings: P. falciparum in erythrocytes, SYBR Green DNA, 72 h; series mostly up to 28.7 µM
How it was run: as §1

DIV14 = assay: as above; settings: P. falciparum in erythrocytes, SYBR Green DNA, 72 h; series mostly up to 28.7 µM
How it was run: as §1

DIV17 = assay: as above; settings: P. falciparum in erythrocytes, SYBR Green DNA, 72 h; series mostly up to 28.7 µM
How it was run: as §1

DIV30 = assay: as above; settings: P. falciparum in erythrocytes, SYBR Green DNA, 72 h; series mostly up to 28.7 µM
How it was run: as §1

TAB109 = assay: as above; settings: P. falciparum in erythrocytes, SYBR Green DNA, 72 h; series mostly up to 28.7 µM
How it was run: as §1

W2 = assay: as above; settings: P. falciparum in erythrocytes, SYBR Green DNA, 72 h; series mostly up to 28.7 µM
How it was run: as §1

[3] = target: Cytochrome P450 2C9 (Homo sapiens) (UniProt P11712); assay: qHTS Assay for Inhibitors and Substrates of Cytochrome P450 2C9 (AID 883); note: potency is the fitted concentration of half-maximal effect; nearly all actives have a fitted effect of over 60% in size
Cytochrome P450 2C9 (Homo sapiens), sequence (P11712 whole entry, looked up): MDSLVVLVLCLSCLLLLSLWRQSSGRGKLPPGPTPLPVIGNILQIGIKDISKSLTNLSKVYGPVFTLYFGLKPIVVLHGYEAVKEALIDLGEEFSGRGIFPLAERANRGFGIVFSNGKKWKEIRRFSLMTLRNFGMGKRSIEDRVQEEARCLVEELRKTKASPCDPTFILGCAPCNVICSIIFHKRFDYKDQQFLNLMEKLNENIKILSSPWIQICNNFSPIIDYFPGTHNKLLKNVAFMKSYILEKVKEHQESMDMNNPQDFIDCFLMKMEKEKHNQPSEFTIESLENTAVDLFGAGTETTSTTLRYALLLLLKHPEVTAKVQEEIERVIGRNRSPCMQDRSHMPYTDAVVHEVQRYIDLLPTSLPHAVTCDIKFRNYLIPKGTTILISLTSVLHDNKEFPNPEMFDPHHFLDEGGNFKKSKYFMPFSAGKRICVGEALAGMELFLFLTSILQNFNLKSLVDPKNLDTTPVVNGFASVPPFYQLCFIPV
How it was run: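 Human CYP2C9 (10nM) hydroxylated Luciferin-H (100uM, at its KM) to luciferin in 25mM KPO4. Compound was preincubated 10 min at 37C, then NADPH regeneration started a 60 min reaction at 37C. Luminescence was read after detection reagent, normalized to 57uM sulphaphenazole.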

[4] = target: Calcium and integrin-binding protein 1 (Homo sapiens) (UniProt Q99828); assay: Confirmatory qHTS for Identification of Calcium Integrin Binding Protein 1 (CIB1) Competitor (AID 1508617); note: nearly all actives have a fitted effect of over 65% in size; note: potency is the fitted concentration of half-maximal effect
Calcium and integrin-binding protein 1 (Homo sapiens), sequence (Q99828 whole entry, looked up): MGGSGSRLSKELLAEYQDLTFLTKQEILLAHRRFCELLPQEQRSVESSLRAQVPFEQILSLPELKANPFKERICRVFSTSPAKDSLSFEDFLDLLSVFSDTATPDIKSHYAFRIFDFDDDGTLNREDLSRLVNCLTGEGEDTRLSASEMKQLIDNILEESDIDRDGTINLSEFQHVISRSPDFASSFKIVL
How it was run: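 Binding competition between test compounds and fluorescent alphaIIb peptide for 1 uM CIB1-GST is monitored by FP at 480/540 nm. Final compound range is up to 114 uM; unlabeled peptide serves as reference competitor.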

[5] = target: Calcium and integrin-binding protein 1 (Homo sapiens) (UniProt Q99828); assay: Primary qHTS for Identification of Calcium Integrin Binding Protein 1 (CIB1) Competitor (AID 1508620); note: potency is the fitted concentration of half-maximal effect
How it was run: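 Fluorescence polarization competition: CIB1-GST (1 uM final) preincubated with compound 15 min at room temperature, then FITC-labeled alphaIIb peptide (100 nM final) added for another 15 min. Polarization read at Ex 480/Em 540.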

Measured: Potency

C=C1/C(=C\C=C2/CCC[C@]3(C)[C@@H]([C@H](C)CCCC(C)(C)O)CC[C@@H]23)C[C@@H](O)C[C@@H]1O
inactive: CP192 | CP203 | CP266 | CP268 | CP269 | CP297 | CP329 | PC26

CN(C)Cc1ccc(S(=O)(=O)n2ccc(/C=C/C(=O)NO)c2)cc1
inactive: [1]

CN=C(N)NCCCC(N)C(=O)O (stereo unspecified)
inactive: [2] | 7G8 | CP192 | CP203 | CP262 | CP266 | CP268 | CP269 | CP297 | CP329 | DIV14 | DIV17 | DIV30 | PC26 | TAB109 | W2

N[C@H](Cc1ccc(O)c(O)c1)C(=O)O
inactive: TAB109

N=C1Sc2ccccc2C2=NCCCN12
active: [3] 0.794 µM

CN1C(=O)CCC1c1cccnc1 (stereo unspecified)
inactive: [2] | 7G8 | CP192 | CP203 | CP262 | CP266 | CP268 | CP269 | CP297 | CP329 | DIV14 | DIV17 | DIV30 | PC26 | TAB109 | W2

COc1cc2c(cc1OC)C(c1ccccc1)CN(C)CC2 (stereo unspecified)
inactive: [2] | CP203 | CP262 | CP266 | DIV30 | PC26

CCc1ccc(NC(=O)C(=O)NNC(=O)c2cccs2)cc1
inactive: [4]

CC(C)(C)[C@]1(O)CCN2CC3c4ccccc4CCc4cccc(c43)[C@@H]2C1 (stereo partly specified)
active: [2] 36.1 µM | 7G8 11.2 µM | DIV14 10.7 µM | DIV17 15.1 µM | W2 5.36 µM
inactive: CP329

CSc1cc2c(s1)c1cnn(Cc3cccc(N)c3)c(=O)c1n2C
active: [4] 39.8 µM

COC(=O)c1c(-c2cc(OC)c(OC)c(OC)c2)c2ccc(OCc3ccccn3)cc2c(=O)n1-c1ccc(N)cc1
active: [3] 3.98 µM

COc1ccc(CCNC[C@@H](O)c2ccc(O)cc2)cc1OC
inactive: [2] | 7G8 | CP192 | CP262 | CP266 | CP268 | CP269 | CP329 | TAB109

CC(C)(C)OC(=O)CC(=O)NNC(=O)c1nc2ccccc2[nH]1
inactive: [4]

CN1C[C@H](C(=O)N[C@]2(C)O[C@@]3(O)C4CCCN4C(=O)[C@H](Cc4ccccc4)N3C2=O)C[C@@H]2c3cccc4[nH]cc(c34)C[C@H]21 (stereo partly specified)
active: 7G8 0.158 µM | TAB109 7.08 µM

CCCC(=O)NCCc1c2n(c3ccc(OC)cc13)Cc1ccccc1-2
active: [3] 1.26 µM

CC(O)c1ccc(-c2ccc3ncnc(N4CCOCC4)c3c2)o1 (stereo unspecified)
inactive: [4]

CC(C)C[C@H]1C(=O)N2CCCC2[C@]2(O)O[C@](NC(=O)[C@@H]3C=C4c5cccc6[nH]c(Br)c(c56)C[C@H]4N(C)C3)(C(C)C)C(=O)N12 (stereo partly specified)
active: 7G8 0.708 µM | CP192 16.9 µM | CP203 9.53 µM | CP262 8.49 µM | CP268 12 µM | CP269 10.7 µM | CP297 10.7 µM | DIV14 3.38 µM | DIV17 3.79 µM | DIV30 5.36 µM | PC26 5.36 µM | TAB109 5.62 µM | W2 1.69 µM

Cc1cccc(-c2csc(N3CCC(C(N)=O)CC3)n2)c1
inactive: [5]

O=S(=O)(Nc1nccs1)c1ccc(Nc2nc(-c3ccccc3)cs2)cc1
active: [4] 50.1 µM | [5] 50.1 µM

CCNc1cccc(S(=O)(=O)N2CCCN(S(=O)(=O)c3ccc4c(c3)OCCO4)CC2)c1
inactive: [5]

CCNc1ncnc2ccc(-c3ccc4c(c3)OCO4)cc12
inactive: [5]

O=C1CCCC2=C1C(c1ccncc1)N=C(Nc1nc3ccccc3o1)N2 (stereo unspecified)
inactive: [4]
